# According to PubChem BioAssay:
# For some of these results: Entries with a potency or affinity are not part of this list. Calls of active or inactive are those of the source.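 The calls were made as follows, unless noted: active = earlier screen potentiator hit that boosts the TRPC4 ion channel at some dose, with a dose response; inactive = no potentiation, no dose response, or not a prior hit.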
# Tests used:
# [1] = tested on: TRPC4 beta (transient receptor potential cation channel C4), mouse; assay: activators of mouse TRPC4 channel, confirmation, cell-based, Fluo4 calcium, HEK293 TRPC4beta/mu-opioid, duplicates, 10 µM (AID 2426;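 active = fluorescence ratio normalized to control raised more than 50% in primary screen plus both repeat runs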); details: Fluo4 calcium fluorescence, at 10 µM; active compounds read high
# [2] = tested on: transient receptor potential cation channel C4 beta (TRPC4), mouse; assay: activators of mouse TRPC4 channel, confirmation, cell-based, second round, Fluo4, HEK293 TRPC4beta/mu-opioid, 1 µM (AID 2461;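 active = primary screen active and over 50% activation in each of two duplicate runs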); details: Fluo4 calcium fluorescence, at 1 µM; active compounds read high
# [3] = tested on: TRPC4 (transient receptor potential cation channel C4 beta), mouse; assay: positive allosteric modulators of mouse TRPC4, confirmation, cell-based, second round, Fluo-4, HEK293 TRPC4beta/mu-opioid, 1 µM (AID 2554;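 active = primary screen hit whose fluorescence ratio, in both repeats, exceeds the weak agonist control mean by 3 SD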); details: DAMGO EC20, Fluo-4 calcium flux, at 1 µM; active compounds read high
# [4] = tested on: TRPC4 beta (transient receptor potential cation channel C4), mouse; assay: positive allosteric modulators of mouse TRPC4, confirmation, cell-based, Fluo-4, HEK293 TRPC4beta/mu-opioid (AID 2555;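 active = primary screen hit whose calcium fluorescence ratio, in both repeats, exceeds the weak agonist control mean by 3 SD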); details: DAMGO EC20, Fluo-4 calcium flux, at 10 µM; active compounds read high
# [5] = molecular target: Short transient receptor potential channel 4 (Mus musculus) (UniProt Q9QUQ5); assay: inhibitors of mouse TRPC4 channel, confirmation, cell-based, Fluo4, HEK293 TRPC4beta/mu-opioid (AID 2636;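 active = calcium signal cut by more than 3 SD below the full-agonist control yet still positive, in both repeats and the earlier primary screen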); details: DAMGO, Fluo4 calcium flux, at 10 µM; active compounds read high
# [6] = molecular target: Short transient receptor potential channel 4 (Mus musculus) (UniProt Q9QUQ5); assay: inhibitors of mouse TRPC4 channel, confirmation, cell-based, second round, Fluo4, HEK293 TRPC4beta/mu-opioid, 1 µM (AID 2637;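 active = calcium signal ratio cut to more than 3 SD under the fully stimulated control mean yet still positive, in both repeats and the primary screen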); details: Fluo4 calcium flux, DAMGO, at 1 µM; active compounds read high
# [7] = molecular target: Short transient receptor potential channel 4 (Mus musculus) (UniProt Q9QUQ5); assay: mouse TRPC4 channel activators, dose response, cell-based, HEK293 TRPC4/mu-opioid, Fluo-4 calcium (AID 434937;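 active = primary screen activator hit with a dose response curve and TRPC4 channel activation at any tested dose; inactive = no activation, no dose response, or not a primary hit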)
# [8] = molecular target: Short transient receptor potential channel 4 (Mus musculus) (UniProt Q9QUQ5); assay: TRPC4 positive allosteric modulators, dose response, cell-based, HEK293 TRPC4/mu-opioid, Fluo-4 calcium, EC20 DAMGO (AID 434941);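 also: calcium entry triggered by an EC20 dose of DAMGO at the co-expressed mu-opioid receptor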
# [9] = molecular target: Short transient receptor potential channel 4 (Mus musculus) (UniProt Q9QUQ5); assay: mouse TRPC4 channel inhibitors, dose response, cell-based, HEK293 TRPC4/mu-opioid, Fluo-4 calcium (AID 434942;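 active = primary screen inhibitor hit that blocks the TRPC4 channel at some tested dose, yielding a dose curve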)
# [10] = molecular target: Short transient receptor potential channel 6 (Mus musculus) (UniProt Q61143); assay: inhibition of mouse TRPC6 channel, confirmation, selectivity assay for TRPC4 inhibitor project, cell-based, HEK293, membrane potential dye, duplicate (AID 434948;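 active = active in primary screen and both duplicates, each dropping signal beyond three positive-control SD with fluorescence still positive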); details: HEK293 TRPC6, membrane potential dye fluorescence, at 10 µM, stimulated with maximal-effect acetylcholine; active compounds read high
# [11] = molecular target: Short transient receptor potential channel 6 (Mus musculus) (UniProt Q61143); assay: activation of mouse TRPC6 channel, confirmation, selectivity assay for TRPC4 activator project, cell-based, HEK293, membrane potential dye, duplicate (AID 434950;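 active = membrane potential signal rise above negative control mean plus 3 SD in both duplicates, also active in the earlier TRPC4 screen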); details: HEK293 TRPC6, membrane potential fluorescence, at 10 µM; active compounds read high
# [12] = molecular target: Short transient receptor potential channel 6 (Mus musculus) (UniProt Q61143); assay: TRPC6 potentiation by TRPC4 potentiator hits, confirmation, selectivity assay for TRPC4 potentiator project, HEK293 cells, membrane potential dye, duplicate (AID 434952;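 active = compound raising the membrane signal above positive-control mean plus 3 SD in both repeats, and a primary screen hit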); details: HEK293 TRPC6, membrane potential dye fluorescence, at 10 µM, maximal acetylcholine added after compound; active compounds read high
# [13] = molecular target: Short transient receptor potential channel 4 (Mus musculus) (UniProt Q9QUQ5); assay: calcium flux activators in TRPC4/5HT1a cells, counter-screen for TRPC4 activator project, cell-based, second counter screen, HEK293 TRPC4/5HT1a, Fluo-4 (AID 434977;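 active = calcium signal rise above buffer-control mean plus 5 SD in both duplicates, and also a hit in the primary screen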); details: Fluo-4 calcium flux, at 10 µM; active compounds read high
# [14] = calcium flux inhibitors in TRPC4/5HT1a cells, confirmation, counter-screen for TRPC4 inhibitor project, cell-based, second counter screen, HEK293 TRPC4/5HT1a, Fluo-4 (AID 434978;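 active = primary screen active whose calcium signal fell more than 3 SD beyond the full-serotonin control mean in both duplicate plates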;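 also: serotonin given first at submaximal then at maximal dose after compound preincubation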); details: Fluo-4 calcium flux, at 10 µM, serotonin added to trigger calcium flux; active compounds read high
# [15] = tested on: TRPC4 (mouse), co-expressed with 5HT1a in HEK293; assay: calcium flux potentiators in TRPC4/5HT1a cells, confirmation, counter-screen for TRPC4 potentiator project, cell-based, second counter screen, HEK293 TRPC4/5HT1a, Fluo-4 (AID 434979;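 active = signal rise over 3 SD above mean of control wells given weak agonist, in both repeats and first screen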); details: Fluo-4 calcium flux, at 10 µM, serotonin added at its EC20 dose; active compounds read high
# [16] = calcium flux activation in mu-opioid HEK293 cells, confirmation, counter-screen for TRPC4 activator project, cell-based, HEK293 mu-opioid receptor line (AID 449723;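 active = hit in primary screen, with calcium signal over 5 SD above buffer well mean in both duplicates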;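 also: counter screen cells carry the mu-opioid receptor alone and lack TRPC4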); details: Fluo-4 calcium fluorescence, at 10 µM; active compounds read high
# [17] = calcium flux enhancement in mu-opioid HEK293 cells, confirmation, counter-screen for TRPC4 allosteric potentiator project, cell-based, HEK293 mu-opioid receptor line (AID 449724;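 active = calcium signal rise more than 3 SD above the low-dose agonist control mean, in both duplicate plates and the primary screen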); details: Fluo-4 calcium flux, at 10 µM, compound added before EC20 DAMGO stimulus; active compounds read high
# Sequence of Short transient receptor potential channel 6 (Mus musculus) (Q61143 whole entry, looked up): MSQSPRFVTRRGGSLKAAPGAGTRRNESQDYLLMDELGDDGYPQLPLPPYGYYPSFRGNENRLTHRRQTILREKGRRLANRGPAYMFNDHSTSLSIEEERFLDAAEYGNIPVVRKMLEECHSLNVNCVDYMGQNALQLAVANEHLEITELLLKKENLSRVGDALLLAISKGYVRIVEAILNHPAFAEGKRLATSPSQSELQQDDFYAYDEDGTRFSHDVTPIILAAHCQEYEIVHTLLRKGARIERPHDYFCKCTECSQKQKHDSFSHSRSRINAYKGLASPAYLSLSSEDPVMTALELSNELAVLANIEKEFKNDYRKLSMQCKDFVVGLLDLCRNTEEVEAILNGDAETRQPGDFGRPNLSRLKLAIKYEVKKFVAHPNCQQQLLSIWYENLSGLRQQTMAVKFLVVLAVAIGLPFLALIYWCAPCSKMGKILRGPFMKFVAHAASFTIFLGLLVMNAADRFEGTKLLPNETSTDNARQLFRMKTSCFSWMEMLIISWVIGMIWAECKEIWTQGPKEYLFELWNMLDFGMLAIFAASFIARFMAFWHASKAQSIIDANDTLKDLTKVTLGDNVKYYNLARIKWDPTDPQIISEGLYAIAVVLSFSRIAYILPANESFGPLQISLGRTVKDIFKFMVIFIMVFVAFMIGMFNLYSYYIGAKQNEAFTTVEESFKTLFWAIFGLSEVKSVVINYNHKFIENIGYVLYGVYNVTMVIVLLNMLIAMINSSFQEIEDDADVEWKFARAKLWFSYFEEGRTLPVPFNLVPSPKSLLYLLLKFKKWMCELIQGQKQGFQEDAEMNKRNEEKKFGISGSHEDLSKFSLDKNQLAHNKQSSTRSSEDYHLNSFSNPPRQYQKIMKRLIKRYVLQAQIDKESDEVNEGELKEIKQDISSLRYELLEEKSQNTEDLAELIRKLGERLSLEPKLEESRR
# Sequence of Short transient receptor potential channel 4 (Mus musculus) (Q9QUQ5 whole entry, looked up): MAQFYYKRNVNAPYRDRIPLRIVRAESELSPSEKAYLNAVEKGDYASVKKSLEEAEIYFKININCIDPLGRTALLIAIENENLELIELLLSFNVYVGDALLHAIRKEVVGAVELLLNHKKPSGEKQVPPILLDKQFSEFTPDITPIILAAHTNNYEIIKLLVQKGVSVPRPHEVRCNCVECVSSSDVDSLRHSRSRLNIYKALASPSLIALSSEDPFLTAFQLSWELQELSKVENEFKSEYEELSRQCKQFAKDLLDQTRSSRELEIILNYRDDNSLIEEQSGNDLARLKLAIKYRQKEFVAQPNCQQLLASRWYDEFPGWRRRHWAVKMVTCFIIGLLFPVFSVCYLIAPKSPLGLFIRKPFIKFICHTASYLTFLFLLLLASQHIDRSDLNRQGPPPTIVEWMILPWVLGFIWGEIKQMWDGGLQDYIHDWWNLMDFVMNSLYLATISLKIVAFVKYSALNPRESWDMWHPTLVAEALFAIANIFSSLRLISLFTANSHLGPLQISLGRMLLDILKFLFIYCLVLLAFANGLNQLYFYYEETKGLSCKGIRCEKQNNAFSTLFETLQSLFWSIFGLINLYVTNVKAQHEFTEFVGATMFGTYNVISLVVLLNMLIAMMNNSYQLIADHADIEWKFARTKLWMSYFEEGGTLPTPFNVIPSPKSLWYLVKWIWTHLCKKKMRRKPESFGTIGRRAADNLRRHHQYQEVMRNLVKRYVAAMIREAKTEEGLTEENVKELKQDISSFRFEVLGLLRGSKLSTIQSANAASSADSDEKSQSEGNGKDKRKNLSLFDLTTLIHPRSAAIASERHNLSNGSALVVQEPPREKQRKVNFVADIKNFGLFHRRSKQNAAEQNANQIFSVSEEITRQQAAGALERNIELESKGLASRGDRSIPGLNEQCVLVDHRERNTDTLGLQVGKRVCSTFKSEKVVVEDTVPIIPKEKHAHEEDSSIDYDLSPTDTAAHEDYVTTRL
Compound,outcome [1],outcome [2],outcome [3],outcome [4],outcome [5],outcome [6],outcome [7],outcome [8],outcome [9],outcome [10],outcome [11],outcome [12],outcome [13],outcome [14],outcome [15],outcome [16],outcome [17],potentiation [4],potentiation [15],potentiation [3]
Cc1ccc2nc(C(=O)N3CCc4c([nH]c5ccccc45)C3c3ccccn3)cn2c1 (stereo not drawn),inactive,inactive,inactive,inactive,inactive,inactive,inactive,inactive,inactive,inactive,inactive,inactive,inactive,inactive,inactive,inactive,inactive,–,–,–
O=C(c1ccccc1)c1coc2ccc(O)c(CN3CCOCC3)c12,inactive,inactive,inactive,inactive,inactive,inactive,inactive,inactive,inactive,inactive,inactive,inactive,inactive,inactive,inactive,inactive,inactive,–,–,–
Cc1cccc(N2CCN(C(=O)C3(S(=O)(=O)c4ccc(Cl)cc4)CC3)CC2)c1C,inactive,inactive,inactive,–,inactive,inactive,inactive,inactive,inactive,inactive,inactive,inactive,inactive,inactive,–,inactive,inactive,13% (active),15.1% (active),–
COc1ccc2c(c1)c1ncn(CCN3CCCC3)c(=O)c1n2C,inactive,inactive,–,inactive,inactive,inactive,inactive,inactive,inactive,inactive,inactive,inactive,inactive,inactive,–,inactive,inactive,–,12.8% (active),13% (active)
CCN1CCN(C(=O)c2cc(-c3ccc(Cl)s3)nc3ccccc23)CC1,inactive,inactive,inactive,–,inactive,inactive,inactive,inactive,inactive,inactive,inactive,inactive,inactive,inactive,–,inactive,inactive,148% (active),37% (active),–
Cc1ccc(-n2c(N)cc(=O)nc2SCC(=O)N2CCN(c3ccccc3)CC2)cc1,inactive,inactive,inactive,inactive,inactive,inactive,inactive,inactive,inactive,inactive,inactive,inactive,inactive,inactive,inactive,inactive,inactive,–,–,–
CCn1c2ccccc2c2cc(NC(=O)CN3CCCC3)ccc21,inactive,inactive,inactive,–,inactive,inactive,inactive,inactive,inactive,inactive,inactive,inactive,inactive,inactive,–,inactive,inactive,33% (active),11.8% (active),–
CCC(=O)Nc1cc(ON=C(C)C)cc([N+](=O)[O-])c1,inactive,inactive,inactive,inactive,inactive,inactive,inactive,inactive,inactive,inactive,inactive,inactive,inactive,inactive,inactive,inactive,inactive,–,–,–
Cc1cc(C)c(S(=O)(=O)N2CCN(C)CC2)c(C)c1,inactive,inactive,–,inactive,inactive,inactive,inactive,inactive,inactive,inactive,inactive,inactive,inactive,inactive,–,inactive,inactive,–,12.4% (active),9% (active)
CC1=CC(=O)C(C(C)C)=C/C1=N/OS(=O)(=O)c1ccccc1,inactive,inactive,inactive,–,inactive,inactive,inactive,inactive,inactive,inactive,inactive,inactive,inactive,inactive,–,inactive,inactive,23% (active),64.1% (active),–
Cn1c(CN2CCN(c3ccccc3NS(C)(=O)=O)CC2)nc2ccccc21,inactive,inactive,inactive,inactive,inactive,inactive,inactive,inactive,inactive,inactive,inactive,inactive,inactive,inactive,inactive,inactive,inactive,–,–,–
COc1ccc(C(=O)N2CCN(c3c(C)cccc3C)CC2)cc1OC,inactive,inactive,inactive,inactive,inactive,inactive,inactive,inactive,inactive,inactive,inactive,inactive,inactive,inactive,–,inactive,inactive,–,15% (active),–
CCN1CCN(c2ccc(S(=O)(=O)N3CCCCC3)cc2NC(=O)c2cc3ccccc3o2)CC1,inactive,inactive,inactive,–,inactive,inactive,inactive,inactive,inactive,inactive,inactive,inactive,inactive,inactive,–,inactive,inactive,27% (active),24.6% (active),–
C/C=C(/C)C(=O)O[C@@H]1c2cc(OC)c(OC)c(OC)c2-c2c(cc3c(c2OC)OCO3)C[C@H](C)[C@]1(C)O,inactive,inactive,inactive,inactive,inactive,inactive,inactive,inactive,inactive,inactive,inactive,inactive,inactive,inactive,inactive,inactive,inactive,–,–,–
